BAZ2B inh: inhibitors of human BAZ2B bromodomain; AlphaScreen BAZ2B-H3K14Ac peptide displacement; Potency, µM (series often up to 114 µM), most hits filed as inhibitors; 4.4% of 360,000 active; Q9UIF8; note: nearly all actives have a fitted effect of over 60% in size
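Protein-peptide AlphaScreen: BAZ2B 50 nM, b-H3K14Ac 50 nM, 1x PBS pH 7.4 + 0.01% Tween-20. Preincubation 30 min RT; cpd 30 min RT (top 110 uM); beads 20 min RT, light-protected.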
L3MBTL1 inh: L3MBTL1 (human) inhibition; Q9Y468; AlphaScreen L3MBTL1–H3K9me1 peptide binding; Potency, µM (titrated, usually from 57.1 µM), usual class: inhibitors; 0.66% of 230,000 active; note: nearly all actives have a fitted effect of over 60% in size
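Read-out is AlphaScreen signal from streptavidin donor and nickel chelate acceptor beads (10 ug/mL final each) bridging L3MBTL1 (50 nM) and biotinylated K9-monomethylated H3(1-15) peptide (75 nM), after 30 min compound exposure at room temperature.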
JMJD2A Tudor: blocks the human JMJD2A Tudor domain. O75164. AlphaScreen JMJD2A-Tudor / H3K4me3 peptide binding. Potency, µM (titrated, usually from 114 µM), usual class: inhibitors. 4.4% of 390,000 active. AID 504339; note: nearly all actives have a fitted effect of over 50% in size
G9a block: G9a (human) methyltransferase inhibition; 8.8% of 350,000 active; Q96KQ7; Potency, µM (doses to about 102 µM), actives largely listed as inhibitors; G9a H3K9 monomethylation, AlphaScreen, 2 h; note: nearly all actives have a fitted effect of over 75% in size
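Enzyme 20 nM + cpd, 15 min RT; add b-H3K9 pep 500 nM / SAM 20 uM; 2 h RT; anti-H3K9me1 Ab 0.5 ug/mL + SA donor / anti-rabbit acceptor beads 20 ug/mL each, 10 min; AlphaScreen read.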
HP1b binding inh: inhibitors of HP1-beta chromodomain binding to methylated histone tails; P83916; AlphaScreen HP1-beta / biotin-H3K9me3 peptide binding; Potency, µM (series often up to 114 µM), usual class: inhibitors; 0.56% of 390,000 active; note: nearly all actives have a fitted effect of over 70% in size
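HP1-beta protein (50 nM final) preincubated 30 min at room temperature with biotinylated H3(1-18)K9me3 peptide (50 nM) in PBS pH 7.4, 0.01% Tween-20, then compound added for 30 min. AlphaScreen streptavidin donor/nickel chelate acceptor beads (10 ug/mL final), 30 min dark, luminescence read.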
GLS inh: inhibitors of human glutaminase (GLS); Potency, µM (doses to about 45.5 µM), usual class: inhibitors; O94925; 0.21% of 410,000 active; GLS enzymatic activity, qHTS titration
Target sequence (O94925 whole entry, looked up): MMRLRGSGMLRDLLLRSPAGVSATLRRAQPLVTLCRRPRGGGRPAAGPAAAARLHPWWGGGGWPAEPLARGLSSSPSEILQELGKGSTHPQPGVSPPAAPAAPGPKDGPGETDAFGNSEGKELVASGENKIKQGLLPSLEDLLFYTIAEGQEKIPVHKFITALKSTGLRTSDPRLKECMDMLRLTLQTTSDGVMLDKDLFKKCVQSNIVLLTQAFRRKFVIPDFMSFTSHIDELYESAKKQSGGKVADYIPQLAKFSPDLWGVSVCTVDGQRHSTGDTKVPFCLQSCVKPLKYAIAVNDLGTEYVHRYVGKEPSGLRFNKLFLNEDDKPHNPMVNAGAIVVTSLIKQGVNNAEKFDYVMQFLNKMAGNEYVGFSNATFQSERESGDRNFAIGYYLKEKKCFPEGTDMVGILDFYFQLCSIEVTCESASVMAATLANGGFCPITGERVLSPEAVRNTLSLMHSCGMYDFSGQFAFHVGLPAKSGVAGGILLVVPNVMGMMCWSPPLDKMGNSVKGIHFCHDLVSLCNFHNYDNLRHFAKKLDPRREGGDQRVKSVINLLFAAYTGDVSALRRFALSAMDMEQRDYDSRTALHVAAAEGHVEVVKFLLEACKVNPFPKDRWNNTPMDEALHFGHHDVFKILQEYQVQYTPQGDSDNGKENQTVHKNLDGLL
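Coupled fluorescence readout: glutamate oxidase/HRP/Amplex Red detect glutamate formed by hKGA from L-glutamine (1 mM solution added). Buffer 45 mM KH2PO4 pH 8.2, 0.02% Tween-20; reads at t0 and 30 min RT.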
Numbers stand for hits; i = inactive; ? = inconclusive; nt = not tested or not shown; [ ] = dose if it differs, or a comment. Rows were chosen to be rich in hits. Some 10% of all compounds tested hit in one or more screens of this group. Calls come from the whole dose curve; as a rule, active = well fitted curve in the direction sought with a large enough effect; inconclusive = small, poorly fitted or top-dose-only effect, or another doubt; inactive = no such curve, though single readings can be large; an effect the other way counts as inactive or inconclusive.

SMILES	BAZ2B inh	L3MBTL1 inh	JMJD2A Tudor	G9a block	HP1b binding inh	GLS inh
CCOC(=O)N1CCN(S(=O)(=O)c2ccc(C(=O)N(CCCN(C)C)c3nc4cc(OC)ccc4s3)cc2)CC1	i	i	i	56µM	i	i
CCC(C)c1ccccc1OCCCCN1CCCC1 (stereo unspecified)	?	?	3.2µM	?	i	i
Cc1ccc2c(c1)c1c(n2CC(O)CN2CCOCC2)CCCC1 (stereo unspecified)	i	?	nt	?	nt	nt
CC(=O)c1ccc2c3c(cccc13)C(=O)N(c1c(C)nn(C)c1C)C2=O	i	i	i	10µM	i	i
CN(C(=O)c1cc2nc(-c3ccc4c(c3)OCO4)cc(C(F)(F)F)n2n1)c1ccc(OC(F)(F)F)cc1	i	nt	i	i	i	i
CC(=O)OCCn1c2nc(=O)[nH]c(=O)c-2nc2cc(C)c(C)cc21	i	i	i	i	i	i
COc1ccc([C@]23Cc4cc(OC)c(OC)cc4C(O2)C2=C(CC(C)(C)CC2=O)O3)cc1	i[22.9 µM]	nt	nt	i[2.33 µM]	nt	nt
N/C(=N\OS(=O)(=O)c1ccccc1)c1ccncc1	?	i	i	i[0.501 µM]	i	i
COc1ccccc1C1NC(=O)c2n[nH]c(-c3cccs3)c21 (stereo unspecified)	nt	nt	i	i	i	i
c1cncc(-c2csc(-c3cccnc3)n2)c1	i	nt	i	i	i	i
CSc1ccccc1C(=O)Nc1ccccc1C	i	i	i	nt	i	i
Cc1ccc(/C=N/N2CCN(C3c4ccccc4-c4ccccc43)CC2)o1	35µM	i	45µM	nt	?	i
O=S(=O)(NCC(c1ccco1)N1CCN(c2ccccc2F)CC1)c1ccccc1 (stereo unspecified)	i	i	i	i	i	i
CN1CC(=O)NC1=NC(=O)c1cc(F)c(F)cc1Cl	?	i	i	31.6µM	i	i
COc1ccc(-n2nc(C(=O)Nc3ccc(C)cn3)c3c4ccccc4n(C)c3c2=O)cc1Cl	nt	nt	i	i	i	i
COc1cccc(/C=C2/C(=O)NN(c3ccccc3)C2=O)c1	?	nt	i	40µM	i	?
Cc1ccc(NC(=O)Cn2c(=O)n(CC3CCC(C(=O)NC(C)C)CC3)c(=O)c3sccc32)cc1 (stereo unspecified)	i	nt	i	i	i	i
O=C(O)Cn1cccc1C(=O)c1ccccc1	i	i	i	56µM	i	i
Cc1ccc(C(=O)NC(=S)N2CCN(C)CC2)cc1	?	nt	i	i[2.33 µM]	i	i
COc1ccc(-c2ccc(=O)n(CC(=O)Nc3ccc(N(C)C)cc3)n2)cc1	32µM	nt	56µM	5µM	?	i
CCOC(=O)c1c(NC(=S)Nc2ccccc2)sc2c1CCCCC2	i	i	i	?	i	i
O=C(COC(=O)c1cccnc1Cl)NCCCc1ccccc1	i	i	i	i[2.33 µM]	i	i
COC(=O)C1=C(C)NC(=O)/C1=C\c1cc(C)n(-c2ccc(F)cc2)c1C	?	i	?	nt	i	i
OCCc1c[nH]c2ccccc12	i	nt	i	i[12.7 µM]	i	i
Cc1ccc(CN(Cc2ccco2)C(=S)NCC(=O)O)cc1	i	i	i	32µM	i	i
SMILES	BAZ2B inh	L3MBTL1 inh	JMJD2A Tudor	G9a block	HP1b binding inh	GLS inh
Oc1ccc(/C=N/Nc2cc(N3CCOCC3)nc(N3CCOCC3)n2)cc1O	?	i	56µM	?	?	i
Cc1ccccc1CNC(=O)c1ccc2c(c1)c(C)c(C)n2C	40µM	nt	?	?	i	i
Cc1nn(CC(=O)NC2CCCCC2)c(=O)c2cc3cc(F)ccc3n12	i	nt	i	i	i	i
COc1ccc(CNC(=O)c2cc3c(-c4ccccc4F)nn(C)c3s2)cc1	nt	nt	i	i	i	i
Cc1cccc2sc(NNC(=O)C3COc4ccccc4O3)nc12 (stereo unspecified)	i	i	i	18µM	i	i
O=C(CCSCc1cccc(Cl)c1)NCc1ccccc1Cl	i	nt	i	i	i	i
CC(=O)Oc1ccc(C2(c3ccc(OC(C)=O)cc3)Oc3ccccc3NC2=O)cc1	nt	nt	nt	nt	nt	i
O=C(COC(=O)CNC(=O)C1CCCCC1)NC1CCCC1	nt	nt	i	nt	i	nt
COc1ccccc1C(=O)Nc1ccc(-c2nnn(CC(=O)N3CCN(C(=O)c4ccco4)CC3)n2)cc1	i	i	i	?	i	i
Cc1ccc(S(=O)(=O)N/N=C/c2ccccc2F)cc1[N+](=O)[O-]	?	nt	i	11µM	i	i
Cc1cccc(CN2CCN(CC(=O)Nc3c(C)cccc3C)S2(=O)=O)c1	i	nt	i	i	i	i
COc1ccc(C(=O)OC/C(O)=C(\C#N)c2nc3ccccc3[nH]2)cc1S(=O)(=O)N1CCOCC1	i	i	i	79µM	i	i
COc1ccc(/C=C2/SC(=S)N(CCC(=O)N3CCN(C)CC3)C2=O)cc1	i	nt	i	?	i	i
CCN(CC)c1ccc(/C=C/c2nc3ccccc3s2)cc1	i	i	nt	i	nt	nt
COc1ccc(CNC2CCCCC2C)c(OC)c1 (stereo unspecified)	56µM	i	2µM	14µM	?	i
CCCOc1ccc(NC(=O)c2cc3cc(C)ccc3[nH]2)cc1	i	i	i	nt	i	i
Nc1ncnc(Oc2cccc3cccnc23)c1[N+](=O)[O-]	44.7µM	i[11.4 µM]	i	?	i	i
O=S(=O)(c1ccccc1)c1nc(-c2ccco2)oc1N1CCOCC1	i	nt	i	i[2.33 µM]	i	i
Cc1cccn2c(=O)c3cc(C(=O)NC4CCCCC4)c(=N)n(Cc4ccccc4)c3nc12	25µM	nt	i	10µM	i	i
O=[N+]([O-])c1ccc(Cl)c(S(=O)(=O)Nc2cccc(-c3ccc(N4CCCC4)nn3)c2)c1	?	i	i	39.8µM	i	i
CCOC(=O)c1[nH]c2ccc(Br)cc2c1NC(=O)CCN1CCC(C(=O)OCC)CC1	i	i	i[11.4 µM]	50.1µM	i	i
COC(=O)c1scc(-c2ccc(C)cc2)c1S(=O)(=O)Nc1ccc(N(C)C)cc1	8.9µM	nt	?	?	?	i
CCc1cccc2c(C(=O)CSc3nnc(-c4ccncc4)n3C)c[nH]c12	i	i	i	32µM	i	i
Cc1cccc(C(=O)NNS(=O)(=O)c2ccc(F)cc2)c1O	i	i	2µM	i	i	?
O=C(NCc1cccnc1)/C(=C/c1ccc(-c2ccc(Cl)cc2)o1)S(=O)(=O)c1ccccc1	?	i	?	i	i	i
CN(C)c1ccc(CNc2nc(-c3ccccc3)nn2S(C)(=O)=O)cc1	35.5µM	i	56.2µM	28.2µM	?	i
COc1ccc(CNC(=O)CSc2ncn[nH]2)cc1	i	nt	i	2.8µM	i	i
